Measured values reported in the supplement of paper PMC8728848.
About 410 targets per protein were measured; listed, in parts, are those with the strongest signals and a random draw of the rest.

Assays:
Assay in all cases: glycan array binding signal (z-score within array); higher = stronger binding
[1] = target: Fuc(a1-2)[Gal(a1-4)]Gal(b1-4)GlcNAc; details: glycan notation: IUPAC condensed, linker removed; mutation: E347A
In short: (§1)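 Glycan array data were curated from 3228 arrays in the Consortium for Functional Glycomics database and kept only where the protein sequence was available. Glycan names were converted to IUPAC-condensed notation, and columns mapping to the same glycan were averaged. The binding signal is a within-array Z-score, averaged across arrays of the same protein sequence at different concentrations or buffers and across linkers. Negative Z-scores can be read as non-binding.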

[2] = target: Fuc(a1-3)[GalNAc(b1-4)]GlcNAc; details: glycan notation: IUPAC condensed, linker removed; mutation: E347A
In short: as §1

Gal(a1-3)Gal(b1-4)GlcNAc = details: glycan notation: IUPAC condensed, linker removed; mutation: E347A
In short: as §1

Gal(a1-3)GalNAc = details: glycan notation: IUPAC condensed, linker removed; mutation: E347A
In short: as §1

Gal(a1-6)Glc = details: glycan notation: IUPAC condensed, linker removed; mutation: E347A
In short: as §1

Gal(b1-2)Gal = details: glycan notation: IUPAC condensed, linker removed; mutation: E347A
In short: as §1

[3] = target: Gal(b1-3)GlcNAc(b1-3)Gal(b1-4)GlcNAc; details: glycan notation: IUPAC condensed, linker removed; mutation: E347A
In short: as §1

[4] = target: Gal(b1-3)[GlcNAc(b1-6)]GalNAc; details: glycan notation: IUPAC condensed, linker removed; mutation: E347A
In short: as §1

[5] = target: Gal(b1-3)[Neu5Ac(a2-6)]GlcNAc(b1-6)Gal(b1-4)Glc; details: glycan notation: IUPAC condensed, linker removed; mutation: E347A
In short: as §1

[6] = target: Gal(b1-4)GlcNAc(a1-6)Gal(b1-4)GlcNAc; details: glycan notation: IUPAC condensed, linker removed; mutation: E347A
In short: as §1

[7] = target: Gal(b1-4)GlcNAc(b1-3)Gal(b1-4)GlcNAc; details: glycan notation: IUPAC condensed, linker removed; mutation: E347A
In short: as §1

[8] = target: Gal(b1-4)GlcNAc(b1-3)GalNAc; details: glycan notation: IUPAC condensed, linker removed
In short: as §1

[9] = target: Gal(b1-4)GlcNAc(b1-6)Gal(b1-4)GlcNAc; details: glycan notation: IUPAC condensed, linker removed; mutation: E347A
In short: as §1

GlcNAc(b1-3)Gal = details: glycan notation: IUPAC condensed, linker removed; mutation: E347A
In short: as §1

GlcNAc3Prop(b1-4)GlcNAc = details: glycan notation: IUPAC condensed, linker removed; mutation: E347A
In short: as §1

Man(a1-2)Man(a1-3)Man = details: glycan notation: IUPAC condensed, linker removed; mutation: E347A
In short: as §1

[10] = target: Man(a1-2)Man(a1-3)[Man(a1-2)Man(a1-6)]Man; details: glycan notation: IUPAC condensed, linker removed; mutation: E347A
In short: as §1

[11] = target: Man(a1-2)Man(a1-3)[Man(a1-2)Man(a1-6)]Man(a1-6)[Man(a1-2)Man(a1-2)Man(a1-3)]Man; details: glycan notation: IUPAC condensed, linker removed; mutation: E347A
In short: as §1

[12] = target: Man(a1-2)Man(a1-3)[Man(a1-6)]Man(a1-6)[Man(a1-2)Man(a1-3)]Man(b1-4)GlcNAc(b1-4)GlcNAc; details: glycan notation: IUPAC condensed, linker removed; mutation: E347A
In short: as §1

[13] = target: Man(a1-2)Man(a1-6)[Man(a1-3)]Man(a1-6)[Man(a1-2)Man(a1-2)Man(a1-3)]Man; details: glycan notation: IUPAC condensed, linker removed; mutation: E347A
In short: as §1

[14] = target: Man(a1-3)[Man(a1-6)]Man(a1-6)[Man(a1-2)Man(a1-3)]Man(b1-4)GlcNAc(b1-4)GlcNAc; details: glycan notation: IUPAC condensed, linker removed; mutation: E347A
In short: as §1

[15] = target: Man(a1-3)[Man(a1-6)]Man(a1-6)[Man(a1-3)]Man(b1-4)GlcNAc(b1-4)GlcNAc; details: glycan notation: IUPAC condensed, linker removed; mutation: E347A
In short: as §1

[16] = target: Neu5Ac(a2-3)Gal(b1-3)GlcNAc; details: glycan notation: IUPAC condensed, linker removed; mutation: E347A
In short: as §1

[17] = target: Neu5Ac(a2-3)Gal6S(b1-4)[Fuc(a1-3)]GlcNAc; details: glycan notation: IUPAC condensed, linker removed; mutation: E347A
In short: as §1

[18] = target: Neu5Gc(a2-3)Gal(b1-3)GlcNAc; details: glycan notation: IUPAC condensed, linker removed; mutation: E347A
In short: as §1

[19] = target: Fuc(a1-2)[GalNAc(a1-3)]Gal(b1-4)Glc; details: glycan notation: IUPAC condensed, linker removed
In short: as §1

[20] = target: Gal(b1-3)GalNAc(b1-4)Gal(b1-4)Glc; details: glycan notation: IUPAC condensed, linker removed
In short: as §1

[21] = target: Gal(b1-4)GlcNAc(b1-3)Gal(b1-4)[Fuc(a1-3)]GlcNAc(b1-3)Gal(b1-4)[Fuc(a1-3)]GlcNAc; details: glycan notation: IUPAC condensed, linker removed
In short: as §1

Gal3S6S(b1-4)GlcNAc6S = details: glycan notation: IUPAC condensed, linker removed
In short: as §1

Glc(a1-4)Glc = details: glycan notation: IUPAC condensed, linker removed
In short: as §1

GlcNAc(b1-3)GalNAc = details: glycan notation: IUPAC condensed, linker removed
In short: as §1

[22] = target: GlcNAc(b1-3)[GlcNAc(b1-6)]GalNAc; details: glycan notation: IUPAC condensed, linker removed
In short: as §1

[23] = target: GlcNAc(b1-4)[GlcNAc(b1-6)]GalNAc; details: glycan notation: IUPAC condensed, linker removed
In short: as §1

[24] = target: Neu5Ac(a2-3)Gal(b1-3)[Fuc(a1-4)]GlcNAc; details: glycan notation: IUPAC condensed, linker removed
In short: as §1

[25] = target: Neu5Ac(a2-3)Gal(b1-4)GlcNAc; details: glycan notation: IUPAC condensed, linker removed
In short: as §1

[26] = target: Neu5Ac(a2-3)Gal(b1-4)GlcNAc(b1-3)Gal(b1-4)GlcNAc(b1-3)Gal(b1-4)GlcNAc; details: glycan notation: IUPAC condensed, linker removed
In short: as §1

[27] = target: Neu5Ac(a2-3)Gal(b1-4)[Fuc(a1-3)]GlcNAc6S; details: glycan notation: IUPAC condensed, linker removed
In short: as §1

[28] = target: Neu5Ac9Ac(a2-6)Gal(b1-4)GlcNAc; details: glycan notation: IUPAC condensed, linker removed
In short: as §1

[29] = target: Neu5Gc(a2-6)Gal(b1-4)GlcNAc; details: glycan notation: IUPAC condensed, linker removed
In short: as §1

B1: Surfactant Protein D (Human); Neck + Carbohydrate Recognition Domain (NCRD) (Homo sapiens) (protein)
chain: MLLFLLSALVLLTQPLGYLEAEMKTYSHRTMPSACTLVMCSSVESGLPGRDRDGREGPRGEKGDPGLPGAAGQAGMPGQAGPVGPKGDNGSVGEPGPKGDTGPSGPPGPPGVPGPAGREGALGKQGNIGPQGKPGPKGEAGPKGEVGAPGMQGSAGARGLAGPKGERGVPGERGVPGNTGAAGSAGAMGPQGSPGARGPPGLKGDKGIPGDKGAKGESGLPDVASLRQQVEALQGQVQHLQAAFSQYKKVELFPNGQSVGEKIFKTAQFVKPFTEAQLLCTQAGGQLASPRSAAENAALQQLVVAKNEAAFLSMTDSKTEGKFTYPTGESLVYSNWAPGEPNDDGGSADCVEIFTNGKWNDRACGAKRLVVCEF
For B1, the “glycan array binding signal (z-score)” value [1] was -0.321, the “glycan array binding signal (z-score)” value [2] was -0.435 and the “glycan array binding signal (z-score)” value (Gal(a1-3)Gal(b1-4)GlcNAc) was -0.244. For the same binder, the “glycan array binding signal (z-score)” value (Gal(a1-3)GalNAc) was -0.384, the “glycan array binding signal (z-score)” value (Gal(a1-6)Glc) was -0.408 and the “glycan array binding signal (z-score)” value (Gal(b1-2)Gal) was -0.48. The “glycan array binding signal (z-score)” value [3] was -0.211, the “glycan array binding signal (z-score)” value [4] was -0.15 and the “glycan array binding signal (z-score)” value [5] was -0.424. The “glycan array binding signal (z-score)” value [6] was -0.244, the “glycan array binding signal (z-score)” value [7] was 0.532 and the “glycan array binding signal (z-score)” value ([8]; mutation: E347A) was -0.384. For the same binder, the “glycan array binding signal (z-score)” value [9] was -0.317, the “glycan array binding signal (z-score)” value (GlcNAc(b1-3)Gal) was -0.071 and the “glycan array binding signal (z-score)” value (GlcNAc3Prop(b1-4)GlcNAc) was -0.18. For the same binder, the “glycan array binding signal (z-score)” value (Man(a1-2)Man(a1-3)Man) was 1.58, the “glycan array binding signal (z-score)” value [10] was 6.34 and the “glycan array binding signal (z-score)” value [11] was -0.461. The “glycan array binding signal (z-score)” value [12] was 10.1, the “glycan array binding signal (z-score)” value [13] was 5.19 and the “glycan array binding signal (z-score)” value [14] was 10.2. For the same binder, the “glycan array binding signal (z-score)” value [15] was 0.008, the “glycan array binding signal (z-score)” value [16] was -0.335 and the “glycan array binding signal (z-score)” value [17] was -0.255. The “glycan array binding signal (z-score)” value [18] was 0.

B2: CLL-1 (Homo sapiens) (protein)
chain: MWIDFFTYSSMSEEVTYADLQFQNSSEMEKIPEIGKFGEKAPPAPSHVWRPAALFLTLLCLLLLIGLGVLASMFHVTLKIEMKKMNKLQNISEELQRNISLQLMSNMNISNKIRNLSTTLQTIATKLCRELYSKEQEHKCKPCPRRWIWHKDSCYFLSDDVQTWQESKMACAAQNASLLKINNKNALEFIKSQSRSYDYWLGLSPEEDSTRGMRVDNIINSSAWVIRNAPDLNNMYCGYINRLYVQYYHCTYKKRMICEKMANPVQLGSTYFREA
B2 was tested, and the “glycan array binding signal (z-score)” value [19] was -0.065, the “glycan array binding signal (z-score)” value [20] was -0.279 and the “glycan array binding signal (z-score)” value [21] was -0.107. The “glycan array binding signal (z-score)” value [8] was -0.238, the “glycan array binding signal (z-score)” value (Gal3S6S(b1-4)GlcNAc6S) was 3.91 and the “glycan array binding signal (z-score)” value (Glc(a1-4)Glc) was 1. For the same binder, the “glycan array binding signal (z-score)” value (GlcNAc(b1-3)GalNAc) was -0.228, the “glycan array binding signal (z-score)” value [22] was -0.19 and the “glycan array binding signal (z-score)” value [23] was -0.247. The “glycan array binding signal (z-score)” value [24] was 1.22, the “glycan array binding signal (z-score)” value [25] was -0.14 and the “glycan array binding signal (z-score)” value [26] was 2.45. For the same binder, the “glycan array binding signal (z-score)” value [27] was -0.15, the “glycan array binding signal (z-score)” value [28] was -0.216 and the “glycan array binding signal (z-score)” value [29] was -0.231.
